Compound activity from PubChem BioAssay.
Autofluor counter: counter-screen for toxin protease inhibitors: compound fluorescence; compound autofluorescence counterscreen, microsphere flow cytometry; stronger effect = higher value; fluorescence intensity (test concentration not listed); 360,000 compounds, 3.1% hits; in the data active = fluorescence intensity above about 16000; inconclusive = no clear call, values can overlap the other calls
BoNT-F LC inh: BoNT F light chain protease inhibition; 360,000 compounds, 0.22% hits; inhibition, % at 10 µM; AID 588497; Multiplex microsphere protease cleavage assay, flow cytometry; in the data active = inhibition above about 35%, passing the limit was not always enough; inconclusive = no clear call, values can overlap the other calls
Anthrax LF inh2: blocks Bacillus anthracis lethal factor protease; P15917; multiplex microsphere protease cleavage assay, LF; inhibition, % at 10 µM; AID 588501; 360,000 compounds, 0.12% hits
Target sequence (P15917 whole entry, looked up): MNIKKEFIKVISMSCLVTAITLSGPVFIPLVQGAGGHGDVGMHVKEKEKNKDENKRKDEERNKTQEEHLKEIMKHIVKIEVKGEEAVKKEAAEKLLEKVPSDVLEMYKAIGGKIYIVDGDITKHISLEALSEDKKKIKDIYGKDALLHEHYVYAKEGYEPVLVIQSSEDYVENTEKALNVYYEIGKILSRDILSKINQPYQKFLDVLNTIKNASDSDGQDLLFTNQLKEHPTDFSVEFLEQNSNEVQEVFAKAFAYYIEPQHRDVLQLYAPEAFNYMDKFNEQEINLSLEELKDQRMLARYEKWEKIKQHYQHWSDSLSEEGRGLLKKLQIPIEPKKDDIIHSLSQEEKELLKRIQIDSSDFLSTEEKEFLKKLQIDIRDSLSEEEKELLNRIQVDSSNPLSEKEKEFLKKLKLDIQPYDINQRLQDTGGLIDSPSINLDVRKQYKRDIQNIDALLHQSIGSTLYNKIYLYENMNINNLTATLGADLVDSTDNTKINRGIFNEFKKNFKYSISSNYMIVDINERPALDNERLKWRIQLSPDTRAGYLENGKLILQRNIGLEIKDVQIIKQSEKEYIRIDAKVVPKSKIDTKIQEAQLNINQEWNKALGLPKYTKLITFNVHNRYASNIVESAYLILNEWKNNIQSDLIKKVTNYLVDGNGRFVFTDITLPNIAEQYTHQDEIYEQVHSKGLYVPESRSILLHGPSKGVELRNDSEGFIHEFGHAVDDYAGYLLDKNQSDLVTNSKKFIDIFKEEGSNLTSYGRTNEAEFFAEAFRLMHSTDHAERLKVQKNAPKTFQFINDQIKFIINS
BoNT A protease: BoNT A light chain protease inhibition; inhibition, % at 10 µM; 360,000 compounds, 0.17% hits; multiplex microsphere protease substrate cleavage, flow cytometry
A number is an active result; 0 = inactive; ? = inconclusive. Shown are actives, neighbours in structure and some others; about 3.5% of the full set was active somewhere. Cut-off read from the data, not from the text of the source, unless noted: active = inhibition above about 30%; inconclusive = no clear call, values can overlap the other calls; inactive = below that.

SMILES	Autofluor counter	BoNT-F LC inh	Anthrax LF inh2	BoNT A protease
CCCN1CCc2c(sc(NC(=S)NC(=O)c3ccccc3)c2C#N)C1	0	0	0	58.1
CCNc1ccc(S(=O)(=O)N(C)C)cc1NCC(=O)Nc1ccccc1F	0	0	0	0
O=C1NC(=O)C2(Cc3ccccc3N3CCCC32)C(=O)N1c1cccc(Cl)c1 (stereo not drawn)	20287	0	0	?
Cc1ccc(NC(=O)CSC2=C(C#N)C(c3ccc4c(c3)OCO4)CC(=O)N2)cc1C (stereo not drawn)	22137	0	0	0
Cc1cccc(C)c1N(C(=O)c1ccco1)C(C(=O)NC1CCCC1)c1ccncc1 (stereo not drawn)	0	0	0	0
Cc1cccc(Oc2coc3cc(OC(=O)c4cc5ccccc5oc4=O)ccc3c2=O)c1	20697	0	0	?
Cc1nn(Cc2ccc(Cl)c(Cl)c2)c(C)c1NC(=O)c1cc(-c2ccc3c(c2)OCO3)on1	19313	0	0	?
COc1ccc(Cl)cc1NC(=O)CN(C)C(=O)Cc1n[nH]c(=O)c2ccccc12	0	?	0	0
COc1ccc(CN2CCN(Cc3cc4ccccc4o3)CC2CCO)cc1C (stereo not drawn)	0	0	0	0
COc1ccc(/C(O)=C2\C(=O)C(=O)N(c3cc(C)on3)C2c2cccc(OC)c2OC)cc1C (stereo not drawn)	0	0	0	0
O=C(O)COCC(=O)Nc1ccc(-n2cnnn2)cc1	0	0	0	0
Cc1ccccc1CN1CCN(Cc2ccccc2C(F)(F)F)CC1	20858	0	0	?
CC/C(O)=C(\C#N)c1nnc2n1CCCCC2	20206	0	0	0
COC(=O)c1c(NC(=S)NNC(=O)c2ccc(Cl)s2)sc(C(=O)N(C)C)c1C	0	0	0	0
COc1cccc(NC(=O)c2ccnc(N3CCC(C(=O)NCc4ccccc4OC)CC3)c2)c1	0	0	0	0
COC(=O)c1ccc(N2CCC(c3cc(-c4ccc(OC)cc4)n[nH]3)CC2)c([N+](=O)[O-])c1	23463	0	0	0
CC(C)(C)c1ccc(C(=O)NCC(=O)NCC(C)(C)N2CCOCC2)cc1	?	0	0	0
COc1ccc(Cn2c(CCC(=O)NCCC(C)C)nc3ncccc3c2=O)cc1	0	0	0	0
O=C(O)CSc1ncnc2sc3c(c12)CCC3	19351	0	0	0
Cc1ccc(CSc2nnc(-c3cccnc3)n2N)cc1	23095	0	0	0
O=C(CN1CCN(c2nc(-c3ccc(F)cc3)cs2)CC1)Nc1ccc2c(c1)OCO2	16899	0	0	0
FC(F)(F)c1ccccc1CN1CCN(Cc2ccccc2)CC1	0	0	0	0
COc1cc(C2C(C#N)=C(N)Oc3c2oc(CO)cc3=O)ccc1OC(C)C (stereo not drawn)	20218	0	0	?
CC(NC(=O)c1ccco1)c1cccc2ccccc12 (stereo not drawn)	22307	0	0	0
CCNc1nc(NCC)nc(OCCNS(=O)(=O)c2cc(C)ccc2C)n1	21064	0	0	?
SMILES	Autofluor counter	BoNT-F LC inh	Anthrax LF inh2	BoNT A protease
Cc1ccc(C(=O)NC2CC(C)(C)NC(C)(C)C2)cc1Cl	0	?	0	0
Cc1sc(NC(=S)NC(=O)c2ccccc2)c(C#N)c1C	0	0	0	0
O=C1CC2C(CCC23OCCO3)c2ccc3ccccc3c21 (stereo not drawn)	0	0	0	0
O=C1CSC(=S)N1/N=C/C=C/c1ccccc1	0	0	0	43
CCSc1nc2ccccc2n1C(=O)c1ccc(S(=O)(=O)N2CCCCCC2)cc1	0	0	0	0
CC(=O)NC(=O)NC1CSCC1OC(C)=O (stereo not drawn)	23409	0	0	?
CCN(CC)CCNC(=O)c1nn(-c2ccc(Cl)cc2)c2c1CCc1cc(OC)ccc1-2	0	0	0	0
CCC(C)[C@H](N)c1nnc(SCC(=O)c2ccc(Cl)cc2)o1 (stereo partly drawn)	19418	0	0	0
COC(=O)COc1nsnc1N1CCOCC1	24961	0	0	0
COc1ccc(S(=O)(=O)N2CCCCCC2)cc1	22702	0	0	0
CC(=O)Oc1ccc(OC(C)=O)c(SCCCCCN2CCOCC2)c1	23369	0	0	0
O=[N+]([O-])c1ccc(/C=N/NC2=NS(=O)(=O)c3ccccc32)cc1	0	0	0	0
C[C@H](O)c1[nH]c2cc(F)ccc2c1[C@H](C)O	0	0	0	0
O=c1c2c3c(sc2nc2n1CCCC2)CCCC3	0	0	0	0
COc1ccc(-c2nn3c(COc4ccccc4)nnc3s2)cc1OC	17330	0	0	0
S=C1NC2=C(CCCC2)C2(CCCCC2)N1	0	0	0	0
CCOC(=O)N1CCN(C(=O)CN(c2ccc(Oc3ccccc3)cc2)S(C)(=O)=O)CC1	0	0	0	0
Cc1ccc(Cn2ccc(NC(=O)c3cc(-c4cccs4)on3)n2)cc1	25079	0	0	0
Cc1ccc(CSc2nnc(-c3ccco3)n2N)cc1	23093	0	0	0
O=C1NN(c2ccccc2)C(=O)/C1=C\c1ccccc1OCC(=O)N1CCOCC1	21121	0	0	0
CC(=O)Nc1cccc(C(=O)N/N=C/c2cccc(C)n2)c1	0	46	0	0
O=C1C2C3C=CC(C3)C2C(=O)N1c1ccccc1 (stereo not drawn)	22433	0	0	?
O=C1CCC(C(=O)OCC(=O)N2N=C3/C(=C/c4ccccc4)CCCC3C2c2ccccc2)N1 (stereo not drawn)	20500	0	0	?
Nc1c(S(=O)(=O)c2cccc(Cl)c2)c2nc3ccccc3nc2n1CCN1CCOCC1	16491	0	0	0
O=C(Nc1ccccc1)C(Cc1cccs1)c1nn[nH]n1 (stereo not drawn)	0	0	0	0
SMILES	Autofluor counter	BoNT-F LC inh	Anthrax LF inh2	BoNT A protease
COc1cccc(C(=O)N(Cc2ccccc2)Cc2cc3cc4c(cc3[nH]c2=O)OCCO4)c1	20933	0	0	0
COc1cc(CC(=O)OCC(=O)N2C(C)CCCC2C)cc(OC)c1OC (stereo not drawn)	0	0	0	0
CCc1nc2ccc(C(=O)NCc3ccc4c(c3)OCO4)cn2c1N(C)Cc1ccc(OC)cc1	0	0	0	0
Cc1cc2n(n1)C(c1cn(-c3ccccc3)nc1C)Nc1ccccc1-2 (stereo not drawn)	22907	0	0	?
Cc1cccc(C)c1OCC(O)CNC(C)(C)C (stereo not drawn)	16186	0	0	0
Cc1ccc(C(C)NC(=O)c2c(C)noc2C)cc1C (stereo not drawn)	24941	0	0	0
COc1ccc(NC(=O)c2ccccc2SC)cc1	0	0	0	0
CCOC(=O)N1CCN(S(=O)(=O)c2ccc(OC)c(C(=O)N3CCCCC3)c2)CC1	0	0	0	0
Cc1cccc(N2CCN(S(=O)(=O)c3c(C)[nH]c(=O)[nH]c3=O)CC2)c1C	0	0	0	?
Cc1cc(OC2CCCCC2)nc(-c2ccccc2O)n1	22117	0	0	?
CN(C)S(=O)(=O)c1ccc(C(=O)NCc2ccc3[nH]c4c(c3c2)CCCC4)cc1	0	0	0	0
Cc1cc(C2C(C#N)=C(N)SC(N)=C2C#N)c(C)s1	0	40	0	0
O=C(NCc1cccnc1)Nc1ccccc1	0	0	0	0
